Holding throughout (test): DAPPL (digital affinity profiling via proximity ligation, sequencing); 10 mM Tris-HCl pH 7.5, 50 mM NaCl, 1 mM DTT, 4% glycerol, room temperature, 30 min; GST-TFs on glutathione beads, 16-mer random dsDNA library, 0.1% formaldehyde crosslink after washing; high values mean tight binding
Common to all, as to conditions: protein: recombinant; tags: N-terminal GST; dsDNA, one strand shown

In experiment [1] the target is T1, ELK1 (Homo sapiens, UniProt P19419 1-428).
T1 sequence: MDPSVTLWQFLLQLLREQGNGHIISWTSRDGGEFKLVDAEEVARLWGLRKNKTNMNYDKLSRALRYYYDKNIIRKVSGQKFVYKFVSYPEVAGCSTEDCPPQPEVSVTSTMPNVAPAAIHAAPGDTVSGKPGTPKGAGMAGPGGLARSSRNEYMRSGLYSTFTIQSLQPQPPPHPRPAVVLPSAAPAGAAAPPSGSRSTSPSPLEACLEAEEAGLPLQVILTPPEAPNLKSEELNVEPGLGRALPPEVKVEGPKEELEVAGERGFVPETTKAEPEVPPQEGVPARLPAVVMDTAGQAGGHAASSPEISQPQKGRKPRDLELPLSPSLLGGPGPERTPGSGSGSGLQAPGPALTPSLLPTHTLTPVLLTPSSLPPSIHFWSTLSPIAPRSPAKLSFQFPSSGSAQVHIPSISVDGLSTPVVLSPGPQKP
Put shortly: (§1)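 The binding signal reported is, for every hexamer, its read frequency for a factor over its read frequency for the tag-only sample. Reads came from pools of yeast-expressed, GST-fused human transcription factors on glutathione beads, barcoded with DNA and mixed with that sample, which were incubated with 200 nmole of a random double-stranded 16-mer DNA library in Tris/NaCl/DTT/glycerol buffer at room temperature for 30 min. After washing, the pools were crosslinked with 0.1% formaldehyde, proximity-ligated with BsaI/T4 ligase for 1 h at 37 °C, PCR-amplified and sequenced on an Illumina NextSeq500.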

For experiment [2], the target named is T2, GABPA (Homo sapiens, UniProt Q06546 1-454).
T2 sequence: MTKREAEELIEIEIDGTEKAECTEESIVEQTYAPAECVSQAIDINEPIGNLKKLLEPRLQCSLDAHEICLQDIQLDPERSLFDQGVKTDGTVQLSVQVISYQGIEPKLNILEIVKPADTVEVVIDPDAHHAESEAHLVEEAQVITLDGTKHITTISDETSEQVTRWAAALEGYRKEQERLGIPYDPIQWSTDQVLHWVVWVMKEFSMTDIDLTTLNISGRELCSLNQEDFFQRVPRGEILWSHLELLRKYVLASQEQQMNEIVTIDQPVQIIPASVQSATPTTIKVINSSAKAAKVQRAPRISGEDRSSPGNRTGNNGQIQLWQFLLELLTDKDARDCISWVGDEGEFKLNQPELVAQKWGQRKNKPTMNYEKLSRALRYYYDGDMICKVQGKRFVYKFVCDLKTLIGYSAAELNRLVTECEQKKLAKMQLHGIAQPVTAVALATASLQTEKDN
In outline: as §1

In experiment [3] the target is T3, ERG (Homo sapiens, UniProt P11308 1-479).
T3 sequence: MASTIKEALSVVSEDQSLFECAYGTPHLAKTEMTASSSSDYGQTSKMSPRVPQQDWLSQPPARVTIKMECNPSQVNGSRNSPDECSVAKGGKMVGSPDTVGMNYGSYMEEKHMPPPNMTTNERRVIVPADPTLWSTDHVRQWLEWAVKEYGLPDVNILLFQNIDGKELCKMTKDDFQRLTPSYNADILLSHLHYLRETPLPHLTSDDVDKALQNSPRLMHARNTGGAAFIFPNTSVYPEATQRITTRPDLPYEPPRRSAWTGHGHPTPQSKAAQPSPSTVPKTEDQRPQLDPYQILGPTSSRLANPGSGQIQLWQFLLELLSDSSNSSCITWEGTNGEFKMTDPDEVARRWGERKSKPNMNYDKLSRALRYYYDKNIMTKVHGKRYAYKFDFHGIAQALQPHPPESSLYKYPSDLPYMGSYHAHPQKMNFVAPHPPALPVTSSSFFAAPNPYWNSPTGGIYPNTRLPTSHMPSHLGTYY
In outline:
as §1

Experiment [4] deals with ELF1 (Homo sapiens, UniProt P32519 1-619). Put shortly: as §1
In experiment [5] the target is T4, EHF (Homo sapiens, UniProt Q9NZC4 1-300).
T4 sequence: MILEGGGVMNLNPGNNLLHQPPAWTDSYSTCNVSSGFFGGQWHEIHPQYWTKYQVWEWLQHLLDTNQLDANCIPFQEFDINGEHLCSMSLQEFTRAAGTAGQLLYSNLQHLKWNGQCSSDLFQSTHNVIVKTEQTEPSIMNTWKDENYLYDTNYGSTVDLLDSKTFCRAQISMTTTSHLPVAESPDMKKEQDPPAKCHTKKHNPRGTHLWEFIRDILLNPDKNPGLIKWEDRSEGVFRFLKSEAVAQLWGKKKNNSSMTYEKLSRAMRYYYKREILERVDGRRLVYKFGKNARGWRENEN
In outline:
as §1

The target of experiment [6] is SPIB (Homo sapiens, UniProt Q01892 1-262). In outline:
as §1

The target of experiment [7] is T5, FEV (Homo sapiens, UniProt Q99581 1-238).
T5 sequence: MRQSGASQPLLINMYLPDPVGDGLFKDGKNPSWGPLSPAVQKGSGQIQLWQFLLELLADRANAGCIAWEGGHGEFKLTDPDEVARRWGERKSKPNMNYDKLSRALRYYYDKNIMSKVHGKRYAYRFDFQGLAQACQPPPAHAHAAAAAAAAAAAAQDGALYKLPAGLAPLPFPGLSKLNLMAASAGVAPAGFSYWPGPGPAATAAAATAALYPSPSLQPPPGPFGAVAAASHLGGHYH
Put shortly: as §1

Experiment [8] concerns the target ETV5 (Homo sapiens, UniProt P41161 1-510). In outline:
as §1

The target of experiment [9] is ELF4 (Homo sapiens, UniProt Q99607 1-663). Put shortly:
as §1

Experiment [10] concerns the target T6, ELK4 (Homo sapiens, UniProt P28324-2 1-405).
T6 sequence: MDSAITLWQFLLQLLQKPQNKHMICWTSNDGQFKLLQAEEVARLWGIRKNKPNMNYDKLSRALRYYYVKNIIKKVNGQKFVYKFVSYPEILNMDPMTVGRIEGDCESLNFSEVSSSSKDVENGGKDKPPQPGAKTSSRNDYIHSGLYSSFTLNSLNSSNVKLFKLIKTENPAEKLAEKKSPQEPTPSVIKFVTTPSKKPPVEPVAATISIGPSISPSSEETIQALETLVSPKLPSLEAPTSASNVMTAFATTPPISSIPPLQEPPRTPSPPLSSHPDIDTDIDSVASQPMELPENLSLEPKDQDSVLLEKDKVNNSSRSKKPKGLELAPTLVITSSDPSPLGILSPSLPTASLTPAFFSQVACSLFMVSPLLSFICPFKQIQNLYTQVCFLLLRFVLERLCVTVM
Put shortly:
as §1

ETV5, sequence (P41161 whole entry): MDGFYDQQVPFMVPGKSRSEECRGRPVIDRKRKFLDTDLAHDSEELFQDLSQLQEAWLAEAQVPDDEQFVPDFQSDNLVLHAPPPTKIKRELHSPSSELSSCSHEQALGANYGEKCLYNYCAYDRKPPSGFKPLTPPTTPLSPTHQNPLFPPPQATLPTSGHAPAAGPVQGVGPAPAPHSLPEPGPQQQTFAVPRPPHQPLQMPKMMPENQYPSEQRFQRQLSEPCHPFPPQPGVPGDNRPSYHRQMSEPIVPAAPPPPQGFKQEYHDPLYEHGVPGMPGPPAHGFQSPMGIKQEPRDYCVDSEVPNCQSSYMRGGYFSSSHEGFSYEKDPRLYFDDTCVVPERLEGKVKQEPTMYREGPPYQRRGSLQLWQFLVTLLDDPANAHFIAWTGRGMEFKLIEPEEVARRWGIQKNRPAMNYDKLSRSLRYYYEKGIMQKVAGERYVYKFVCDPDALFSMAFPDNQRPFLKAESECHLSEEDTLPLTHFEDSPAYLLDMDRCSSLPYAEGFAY
ELF4, sequence (Q99607 whole entry): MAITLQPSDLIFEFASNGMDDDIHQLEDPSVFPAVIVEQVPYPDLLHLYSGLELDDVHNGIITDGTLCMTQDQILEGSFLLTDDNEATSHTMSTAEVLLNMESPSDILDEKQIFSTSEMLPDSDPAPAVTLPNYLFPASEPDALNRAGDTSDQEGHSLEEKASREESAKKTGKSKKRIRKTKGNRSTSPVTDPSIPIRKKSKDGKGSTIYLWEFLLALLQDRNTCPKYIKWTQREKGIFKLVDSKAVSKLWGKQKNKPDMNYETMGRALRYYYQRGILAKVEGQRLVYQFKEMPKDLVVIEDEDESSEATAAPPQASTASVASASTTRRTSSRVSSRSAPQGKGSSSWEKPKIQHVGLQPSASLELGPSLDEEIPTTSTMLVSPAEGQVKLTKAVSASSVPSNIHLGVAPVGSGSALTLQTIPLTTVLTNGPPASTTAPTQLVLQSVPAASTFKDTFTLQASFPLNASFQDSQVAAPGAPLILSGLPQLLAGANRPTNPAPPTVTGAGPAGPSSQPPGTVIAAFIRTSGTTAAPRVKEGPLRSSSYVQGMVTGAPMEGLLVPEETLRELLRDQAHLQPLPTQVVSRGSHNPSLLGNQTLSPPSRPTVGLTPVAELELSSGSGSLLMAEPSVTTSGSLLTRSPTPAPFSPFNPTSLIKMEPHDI
SPIB, sequence (Q01892 whole entry): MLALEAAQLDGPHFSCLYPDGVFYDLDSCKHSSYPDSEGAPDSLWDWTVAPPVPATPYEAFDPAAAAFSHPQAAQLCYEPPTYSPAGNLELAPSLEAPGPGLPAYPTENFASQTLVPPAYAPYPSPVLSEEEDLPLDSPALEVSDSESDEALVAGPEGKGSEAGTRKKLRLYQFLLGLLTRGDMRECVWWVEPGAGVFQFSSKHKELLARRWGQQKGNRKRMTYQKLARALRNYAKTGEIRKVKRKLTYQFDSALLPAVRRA
ELF1, sequence (P32519 whole entry): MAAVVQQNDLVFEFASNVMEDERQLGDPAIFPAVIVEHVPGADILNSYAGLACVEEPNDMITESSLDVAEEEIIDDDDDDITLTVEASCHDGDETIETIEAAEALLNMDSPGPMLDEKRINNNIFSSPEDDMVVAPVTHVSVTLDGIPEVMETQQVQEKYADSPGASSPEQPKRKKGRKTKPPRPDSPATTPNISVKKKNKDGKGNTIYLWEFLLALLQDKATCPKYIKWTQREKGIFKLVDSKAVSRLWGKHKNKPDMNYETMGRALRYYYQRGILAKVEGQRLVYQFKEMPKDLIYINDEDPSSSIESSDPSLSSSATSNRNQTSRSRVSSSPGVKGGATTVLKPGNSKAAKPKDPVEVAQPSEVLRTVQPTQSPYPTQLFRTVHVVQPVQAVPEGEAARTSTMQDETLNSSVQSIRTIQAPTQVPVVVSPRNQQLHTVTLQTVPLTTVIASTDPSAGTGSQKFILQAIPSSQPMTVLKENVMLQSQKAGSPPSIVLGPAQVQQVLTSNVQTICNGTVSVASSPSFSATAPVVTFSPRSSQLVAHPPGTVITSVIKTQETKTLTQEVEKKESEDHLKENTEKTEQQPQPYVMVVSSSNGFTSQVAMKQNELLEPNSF

Turning to TCAAGT, the binding signal in experiment [1] is 1.14 fold enrichment (6-mer frequency, TF over GST control); in [2], 1.07 fold enrichment (6-mer frequency, TF over GST control); in experiment [3], 1.04 fold enrichment (6-mer frequency, TF over GST control); in [4], 1.02 fold enrichment (6-mer frequency, TF over GST control); in experiment [5], 1.12 fold enrichment (6-mer frequency, TF over GST control); in [6], 1.08 fold enrichment (6-mer frequency, TF over GST control). Moreover, the binding signal is 1.05 fold enrichment (6-mer frequency, TF over GST control) in experiment [7]; 1.07 fold enrichment (6-mer frequency, TF over GST control) in [8]; 1.13 fold enrichment (6-mer frequency, TF over GST control) in experiment [9]; 1.19 fold enrichment (6-mer frequency, TF over GST control) in experiment [10].

The record behind these values is article PMC7862700, “An all-to-all approach to the identification of sequence-specific readers for epigenetic DNA modifications on cytosine”.
